ChEMBL document CHEMBL1157539, “Thousands of chemical starting points for antimalarial lead identification” (Nature, 2010)

What was measured:
Assay type in all cases: functional
Plasmodium falciparum [1] = test: GSK_TCMDC: Inhibition of Plasmodium falciparum 3D7 in whole red blood cells, using parasite LDH activity as an index of growth. Test compounds present at 2uM
Plasmodium falciparum [2] = test: GSK_TCMDC: Inhibition of Plasmodium falciparum Dd2 in whole red blood cells, using parasite LDH activity as an index of growth. Test compounds present at 2uM
HepG2 = test: GSK_TCMDC: Percent inhibition of human HepG2 cell line. Test compounds present at 10uM.

SMILES	Inhibition (Plasmodium falciparum [1])	Inhibition (Plasmodium falciparum [2])	Inhibition (HepG2)
Cc1nc(NCCc2c[nH]cn2)cc(NCc2ccccc2)n1	100%	5%	5%
CN1CCC(N2CCN(Cc3ccc(-c4cccc(-c5nc6ccccc6[nH]5)c4)cc3)CC2)CC1.O=C(O)C(F)(F)F	99%	100%	48%
COc1ccccc1CCNc1nc(C)cc(N[C@@H](CC(C)C)C(=O)NCCc2ccccc2)n1.O=C(O)C(F)(F)F	97%	81%	12%
CCOC(=O)CNC(=O)N(CCN(Cc1ccccc1)C(=O)NCC(=O)OCC)Cc1ccccc1	98%	0%	9%
Cc1ccc(Cn2ncc(N3CCNCC3)c(Cl)c2=O)cc1NC(=O)Nc1ccc(-c2ccccc2)cc1.O=C(O)C(F)(F)F	90%	30%	56%
NCCCNc1nccc(N2CCc3ncnc(Nc4ccc(OCc5cccc(F)c5)c(Cl)c4)c3C2)n1	98%	93%	18%
CC(Cc1ccc(OCCN2CCN(c3ccccc3)CC2)cc1)NCC(O)c1cccc(Cl)c1F.Cl (centres undefined)	92%	56%	40%
CS(=O)(=O)c1ccc(CNCc2cccc(-c3ccc(-c4nc5cc(C(F)(F)F)ccc5[nH]4)cc3)c2)cc1.O=C(O)C(F)(F)F	100%	96%	31%
CCCNCc1ccc(-c2ccc(CN(Cc3cccs3)C(=O)C3CCN(C)CC3)cc2)nc1.O=C(O)C(F)(F)F	99%	35%	10%
OC(CNc1ccnc(Nc2ccccc2)n1)c1ccc(C(F)(F)F)cc1 (centres undefined)	100%	39%	3%
Cn1cncc1-c1cc2c(Nc3ccc(OCc4ccccc4)cc3)ncnc2cn1	99%	75%	0%
O=C(Nc1ccccc1Cc1ccccc1)c1ccccc1[N+](=O)[O-]	98%	59%	0%
Cc1ccc(C(c2nnnn2C2CCCC2)N(Cc2ccco2)Cc2ccccc2Cl)cc1 (centres undefined)	85%	78%	8%
COCCNCc1cccc(C#Cc2cc3ncnc(Nc4ccc(OCc5cccc(F)c5)c(Cl)c4)c3s2)n1	99%	52%	35%
Cc1ccc2nc(-c3ccc(C(=O)NC4CCN(Cc5ccccc5)CC4)cc3)[nH]c2c1C	100%	46%	22%
CC(C)CNCc1ccc(-c2cccc(CN(CCN(C)C)C(=O)CCC3CCCC3)c2)cc1.O=C(O)C(F)(F)F	100%	81%	56%
Cl.O=c1cc(NCCCNCc2ccc(Cl)c(Cl)c2)[nH]c2ccc(Cl)cc12	100%	54%	11%
CCOc1cc(C(=O)Nc2ccccc2N2CCN(S(C)(=O)=O)CC2)cc(OCC)c1OCC	91%	80%	0%
Cc1nc2ccc(-c3ccc(OC(F)(F)F)cc3)cc2c(O)c1C#N	98%	97%	0%
Cc1cnc(C(=O)Nc2ccc3c(c2)CCCN(Cc2c[nH]c4cnccc24)C3)cn1.O=CO	92%	20%	0%
COc1ccc(CNc2nc(NCc3ccc(C(F)(F)F)cc3)c3cc(OC)c(OC)cc3n2)cc1OC	100%	100%	80%
COc1ccccc1-c1cccc2c(NC(=O)Nc3ccc4nccc(N5CCN(C)CC5)c4c3)ccnc12	94%	34%	3%
COc1ccc(N2CCN(CCCC/C=C/c3ccc(NC(=O)c4cc(Cl)cc(Cl)c4)cc3)CC2)c(OC)c1	99%	39%	20%
CN(CCc1ccccc1)c1ncc(-c2cccc(CNCCC3CCCN3C)c2)cn1 (centres undefined)	92%	98%	99%
O=C(/C=C/c1ccc(Cl)c(Cl)c1)NC1CCN(Cc2ccc(O)cc2)CC1.O=C(O)C(F)(F)F	100%	43%	0%
O=c1cc(NCCCNC2CCc3ccc(Cl)cc32)[nH]c2ccccc12 (centres undefined)	92%	39%	0%
CC(C)c1ccc(N2CCN(CCCCNC(=O)c3ccc(NC(=O)c4cc(Cl)cc(Cl)c4)cc3)CC2)cc1	100%	86%	12%
Fc1ccc2[nH]c(-c3cccc(-c4ccc(CN5CCN(c6ccncc6)CC5)cc4)c3)nc2c1.O=C(O)C(F)(F)F	100%	67%	39%
